Values joined by “and” are separate entries in the source; they are usually repeats but may differ in a detail not shown here. Identical values can stand only once. Among all 5,500 compounds or so, about 2,000 (36%) were called active. Roughly 18% stayed inconclusive and do not appear here. No stated cut-off is given here; in the data, active means normalized growth mostly below about 0.91 (no sharp cut-off); inconclusive means no clear call, values can overlap the other calls; inactive means mostly above about 0.92. This is one part of the list.
Assay: chemical genetic growth profiling, strain panel (AID 1159580);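 further: tested at 20 µM; growth read once vehicle control cultures reached saturation at 30 °C; 1 = growth at the plate median or of vehicle wells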
Details: S. cerevisiae deletion strains, growth OD
[1] = locus YAL040C, strain CLN3, stronger effect = lower value
[2] = locus YCL061C, strain MRC1 (second series), stronger effect = lower value
[3] = locus YDR150W, strain NUM1, stronger effect = lower value
[4] = locus YDR363W, strain ESC2, stronger effect = lower value
[5] = locus YER002W, strain NOP16, stronger effect = lower value
[6] = locus YGR078C, strain PAC10, stronger effect = lower value
[7] = locus YMR307W, strain GAS1, stronger effect = lower value
[8] = locus YNL175C, strain NOP13, stronger effect = lower value
[9] = locus YNL197C, strain WHI3, stronger effect = lower value
[10] = locus YNL224C, strain SQS1, stronger effect = lower value
[11] = locus YNL322C, strain KRE1, stronger effect = lower value
[12] = locus YOR083W, strain WHI5 (second series), stronger effect = lower value
[13] = locus YAL013W, strain DEP1, stronger effect = lower value
[14] = locus YBR229C, strain ROT2, stronger effect = lower value
[15] = locus YDL101C, strain DUN1, stronger effect = lower value
[16] = locus YDL134C, strain PPH21, stronger effect = lower value
[17] = locus YEL061C, strain CIN8, stronger effect = lower value
[18] = locus YHR030C, strain SLT2, stronger effect = lower value
[19] = locus YJR043C, strain POL32, stronger effect = lower value
[20] = locus YJR075W, strain HOC1, stronger effect = lower value
[21] = locus YKL190W, strain CNB1, stronger effect = lower value
[22] = locus YLR039C, strain RIC1, stronger effect = lower value
[23] = locus YLR262C, strain YPT6, stronger effect = lower value
[24] = locus YMR263W, strain SAP30, stronger effect = lower value
[25] = locus YNL153C, strain GIM3, stronger effect = lower value

Measured: normalized growth

CCC1(O)CC2CN(CCc3c([nH]c4ccccc34)[C@@](C(=O)OC)(c3cc4c(cc3OC)N(C=O)C3[C@]45CCN4CC=C[C@@](CC)([C@@H](OC(C)=O)[C@]3(O)C(=O)OC)[C@H]45)C2)C1 (some centres not stated)
inactive: [1] 0.979 | [2] 0.991 | [3] 0.999 | [4] 0.986 | [5] 1 | [6] 0.999 | locus YGR229C, strain SMI1, stronger effect = lower value 0.983 | [7] 0.99 | [8] 1.01 | [9] 0.983 | [10] 1 | [11] 0.957 | [12] 0.99

NC(CSCSCC(N)C(=O)O)C(=O)O (configuration not stated)
inactive: [13] 1.01 | locus YBR021W, strain FUR4, stronger effect = lower value 1.01 | [14] 0.998 | locus YCL029C, strain bik1, stronger effect = lower value 0.989 | locus YDL035C, strain GPR1, stronger effect = lower value 1.02 | locus YDL074C, strain BRE1, stronger effect = lower value 1.05 | [15] 1 | [16] 0.988 | locus YDL185W, strain tfp1, stronger effect = lower value 1.01 | locus YDL192W, strain arf1, stronger effect = lower value 0.977 | locus YDR101C, strain arx1, stronger effect = lower value 0.999 | locus YDR162C, strain NBP2, stronger effect = lower value 1.02 | locus YDR318W, strain mcm21, stronger effect = lower value 0.981 | locus YDR388W, stronger effect = lower value 0.986 | locus YDR502C, strain sam2, stronger effect = lower value 1 | [17] 1.02 | locus YER110C, stronger effect = lower value 0.987 | locus YER155C, strain BEM2, stronger effect = lower value 1.01 | locus YER167W, strain BCK2, stronger effect = lower value 1 | locus YGL078C, strain dbp3, stronger effect = lower value 1.01 | locus YGL086W, strain mad1, stronger effect = lower value 1 | locus YGL248W, strain PDE1, stronger effect = lower value 0.997 | locus YGR135W, strain pre9, stronger effect = lower value 0.99 | locus YGR252W, strain gcn5, stronger effect = lower value 1.11 | [18] 1.01 and 1.04 | locus YHR079C, strain IRE1 (second series), stronger effect = lower value 0.987 | locus YHR079C, strain IRE1, stronger effect = lower value 1.04 | locus YHR094C, strain hxt1, stronger effect = lower value 0.985 | locus YHR129C, strain ARP1, stronger effect = lower value 0.995 | locus YHR200W, strain rpn10, stronger effect = lower value 0.997 | locus YIL066C, strain RNR3, stronger effect = lower value 1.01 | locus YIL073C, strain SPO22, stronger effect = lower value 1.06 | locus YIL125W, strain kgd1, stronger effect = lower value 1.01 | locus YIR030C, strain dcg1, stronger effect = lower value 0.999 | locus YJL095W, strain BCK1, stronger effect = lower value 1.01 and 1.02 | locus YJL134W, strain LCB3, stronger effect = lower value 1.01 | locus YJL168C, strain set2, stronger effect = lower value 0.982 | locus YJL187C, strain SWE1 (second series), stronger effect = lower value 1.01 | [19] 1.01 | locus YJR066W, strain TOR1, stronger effect = lower value 0.979 | [20] 1.01 | locus YKL009W, strain mrt4, stronger effect = lower value 1.01 | locus YKL068W, stronger effect = lower value 1 | locus YKL085W, strain MDH1 (second series), stronger effect = lower value 0.998 | locus YKL085W, strain MDH1, stronger effect = lower value 0.998 | [21] 1.01 | locus YKR001C, strain vps1, stronger effect = lower value 1.02 | [22] 1.1 | locus YLR058C, strain SHM2, stronger effect = lower value 1 | locus YLR102C, strain apc9, stronger effect = lower value 0.979 | locus YLR113W, strain HOG1, stronger effect = lower value 1.04 | [23] 1.12 | locus YLR268W, strain sec22, stronger effect = lower value 1.02 | locus YLR330W, strain CHS5, stronger effect = lower value 1.01 | locus YLR342W, strain FKS1 (second series), stronger effect = lower value 1.02 | locus YLR371W, strain rom2, stronger effect = lower value 0.977 | locus YLR418C, strain cdc73, stronger effect = lower value 1.01 | locus YML016C, strain PPZ1, stronger effect = lower value 1 | locus YML032C, strain rad52, stronger effect = lower value 0.992 | locus YML124C, strain tub3, stronger effect = lower value 0.99 | locus YMR078C, strain ctf18, stronger effect = lower value 0.988 | locus YMR223W, strain ubp8, stronger effect = lower value 0.994 | [24] 1.01 | [7] 1.02 | locus YNL067W, strain RPL9B, stronger effect = lower value 1 | [25] 1 | locus YNL183C, strain NPR1, stronger effect = lower value 0.983 | locus YNL233W, strain BNI4, stronger effect = lower value 1.02 | locus YNL250W, strain rad50, stronger effect = lower value 1.02 | locus YNL271C, strain bni1, stronger effect = lower value 1.01 | locus YNL298W, strain CLA4, stronger effect = lower value 1 | locus YNL307C, strain MCK1, stronger effect = lower value 0.987 | locus YNR052C, strain pop2, stronger effect = lower value 0.999 | locus YOL012C, strain htz1 0.928 | locus YOL147C, strain pex11, stronger effect = lower value 0.991 | locus YOR061W, strain CKA2, stronger effect = lower value 1.01 | locus YOR069W, strain VPS5, stronger effect = lower value 1.01 | locus YOR136W, strain idh2, stronger effect = lower value 0.996 | locus YOR144C, strain elg1, stronger effect = lower value 0.984 | locus YOR184W, strain ser1, stronger effect = lower value 0.995 | locus YOR231W, strain MKK1, stronger effect = lower value 1.04 | locus YOR316C, strain cot1, stronger effect = lower value 0.98 | locus YPL256C, strain CLN2, stronger effect = lower value 1.02 | locus YPR119W, strain clb2, stronger effect = lower value 0.987 | locus YPR141C, strain kar3, stronger effect = lower value 0.997 | locus YPR163C, strain tif3, stronger effect = lower value 0.999 | locus YPR167C, strain met16, stronger effect = lower value 0.988 | strain wtn01, stronger effect = lower value 1.04

FC(F)(F)c1cc(CO[C@H]2CCCN[C@H]2c2ccccc2)cc(C(F)(F)F)c1
inactive: [13] 0.988 | [1] 0.998 | [2] 0.975 | [4] 0.96 | [5] 1.04 | [24] 0.999 | [7] 0.964 | locus YNL128W, strain TEP1, stronger effect = lower value 1.05 | [25] 0.823 | [8] 1.04 | [9] 1.07 | [10] 1.03 | [12] 0.913

Cn1c2c(c3c1CCCC3)CCCC2
active: [25] 0.873
inactive: [13] 0.995 | [14] 1.03 | locus YCL061C, strain MRC1, stronger effect = lower value 1.01 | [15] 0.974 | [16] 1.02 | [3] 1.02 | [17] 0.988 | [6] 1.01 | [18] 1.01 | locus YHR087W, strain rtc3, stronger effect = lower value 0.992 | [19] 1.02 | [20] 1.02 | [21] 1.02 | [22] 0.925 | locus YLR058C, strain SHM2 (second series), stronger effect = lower value 1.02 | locus YLR085C, strain ARP6, stronger effect = lower value 1 | [23] 0.974 | locus YML094W, strain GIM5, stronger effect = lower value 0.972 | locus YMR219W, strain ESC1, stronger effect = lower value 1.02 | [24] 1 | locus YNL298W, strain CLA4 (second series), stronger effect = lower value 1.02 | [11] 1.01 | locus YNR030W, strain Alg12, stronger effect = lower value 1.03 | locus YOL006C, strain TOP1, stronger effect = lower value 1 | locus YPL055C, strain LGE1, stronger effect = lower value 1.08 | locus YPL241C, strain CIN2, stronger effect = lower value 1.01 | locus YPR135W, strain CTF4, stronger effect = lower value 1.06

— PubChem BioAssay AID1159580 (chemical genetic matrix, 2015)
